Among all 350,000 compounds or so, about 2,400 (0.69%) were called active. For the sample, actives were picked, then their nearest neighbours and some compounds at random. A number with no mark means an inactive call. Cut-off read from the data, not from the text of the source: active = inhibition above about 41%; inconclusive = no clear call, values can overlap the other calls; inactive = below that.

A short description of this experiment: blockers of LMP1-induced NF-kB reporter signal – cell-based, luminescence, single point, primary screen (AID 504558).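 Note: 0% = neutral control wells and 100% = reference inhibitor control.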 Conditions: LMP1-induced NF-kappaB luciferase reporter cells, at 12.5 µM, hits give high values.
As to `COc1ccc(OCC(=O)N2CCN(C(=O)c3cccs3)CC2)cc1`, the inhibition (usually the relative decrease from the control value, in per cent) was -13.6%. Regarding `CNC(=O)c1csc(Cc2c(Cl)sc3ccc(Cl)cc23)n1`, the inhibition was 54.8% (active).

Consider `Cc1cccc(-n2ncc3c(=O)[nH]c(SCC(=O)Nc4cc(C)on4)nc32)c1`, for which the inhibition is -3.93%.

Take `CNC(=O)C[C@H]1C(=O)N(Cc2ccccc2)C[C@@H]1CSC`: the inhibition is -2.82%. Regarding `COc1ccc(NS(=O)(=O)c2ccc(NC(=S)NC(=O)/C=C/c3ccc(C)cc3)cc2)nn1`, the inhibition is -1.1%. As to `O=C(C1CC1)N1N=C2CCCCC2C1(O)C(F)(F)F` (centres undefined), the inhibition was 0.262%. In the case of `Cc1noc(C)c1S(=O)(=O)N(C)C[C@H]1OCCCC[C@@H](C)Oc2ccc(NC(=O)CCCN(C)C)cc2C(=O)N([C@H](C)CO)C[C@@H]1C` it was -4.38%; in that of `C=CCn1c(C)cc(C2=NNC(=NCC)SC2)c1C`, 86.2% (active); in that of `O=C(CSc1ncn[nH]1)Nc1nc2c(F)c(F)c(F)cc2s1`, -1.34%. For `CCN(CC)C(=O)N(CC)Cc1ccccc1`, the inhibition is 2.28%. In the case of `COCCCn1c(C(=O)NC2CCCCC2)cc2c(=O)n3cccc(C)c3nc21` it was 1.22%; in that of `C[C@H]1CN([C@@H](C)CO)C(=O)CCCn2cc(nn2)CO[C@@H]1CN(C)S(=O)(=O)c1ccccc1C#N`, 6.79%; in that of `COc1ccc(CNc2nccs2)cc1`, 8.57%. For `CCOC(=O)c1cnc(-n2nc(C)cc2C)nc1NNc1cc(C)nc(-c2ccccc2)n1`, the inhibition is 73.6% (active). Consider `CC(OC(=O)c1cccc(S(=O)(=O)N2CCOCC2)c1)C(=O)NCC1CCCCC1` (centres undefined), for which the inhibition was -1.25%. As to `CCc1cc(-c2nnn(CCC3COCCO3)c2CC)ccc1-c1cn(Cc2ccc3ccccc3c2)nn1` (centres undefined), the inhibition was 0.755%. For the compound `NC(=O)CSc1nnc(-c2cccc(S(=O)(=O)N3CCOCC3)c2)o1`, the inhibition was 1.36%. Regarding `CC(C)OC(=O)c1ccc(NCc2cc(O)ccc2O)cc1Cl`, the inhibition is 72.4% (active). Regarding `COc1ccc(C2=NOC(COC(=O)c3ccc4ccccc4n3)C2)cc1` (centres undefined), the inhibition is 3.2%. `CC(C)=CCc1ccc(O)c(=O)cc1C(C)C`: the inhibition is 52.9% (active). In the case of `Nc1nnn(CC(=O)N/N=C/c2ccc(O)cc2)n1`, the inhibition is -8.43%. Take `N=C1C(c2nc3ccccc3s2)=C(O)CN1NC(=O)c1ccc([N+](=O)[O-])cc1`: the inhibition was -6.15%.

In the case of `O=C(c1ccc2nc(N3CCOCC3)sc2c1)N1CCN(c2ccc(Cl)cc2)CC1`, the inhibition was 3.45%. `Cc1cccc(NC(=O)/C=C/c2ccc3c(c2)OCO3)n1`: the inhibition is -23.8%. Regarding `CCOc1ccc(NC(=S)N2CCC(NC(=O)c3ccccc3)CC2)cc1`, the inhibition is 0.728%. Take `O=C(OC12CC3CC(CC(C3)C1)C2)c1ccc(NCc2cc(O)ccc2O)cc1`: the inhibition is 44.1% (active).

Consider `Cc1nonc1C(=O)N/N=C/c1ccc(O)cc1`, for which the inhibition is -10.7%.

Take `Clc1cccc(-c2nc(NCC3CCCO3)c3ccccc3n2)c1` (centres undefined): the inhibition is -0.333%. As to `Cc1cccc(NC(=O)COc2ccc(Br)cc2C)n1`, the inhibition is -11.9%. For the compound `Fc1ccc2[nH]c3c(N4CCSCC4)ncnc3c2c1`, the inhibition is 53.7% (active). In the case of `Cc1nc2ccccc2nc1CC(O)(c1ccccc1)c1ccccc1` it was -2.04%; in that of `C=C(C)C(=O)O[C@H]1C/C(C)=C\C(=O)/C=C(\C)[C@H](O)[C@@H]2OC(=O)C(=C)[C@@H]21`, 88.8% (active). As to `O=C(Cc1ccc([N+](=O)[O-])cc1)NCCS(=O)(=O)N1CCN(c2ccccc2)CC1`, the inhibition is -3.09%. With `CC(/C=N/NC(=O)c1cc(-c2ccc3ccccc3c2)n[nH]1)=C\c1ccco1`, the inhibition was -39.1%. Turning to `CC(C)=CCc1c(O)c(CC=C(C)C)c2occ(-c3ccc(O)cc3)c(=O)c2c1O`, the inhibition is -4.63%. On to `Cc1ccc(-c2cc(C(=O)NCc3cn(C)nc3C)c3cc(Br)ccc3n2)cc1`, for which the inhibition is -3.18%. In the case of `O=C(OCc1ccccc1)N1CCC2CC1c1ccc(-c3ccc4c(c3)OCO4)cc12` (centres undefined) it was -5.51%; in that of `O=C(Nc1nnc(-c2ccccc2F)s1)c1ccccc1F`, -3.53%. With `NC(=O)c1sc2nc3c(c(-c4ccccc4)c2c1N)CCC3`, the inhibition is 44.3% (active). In the case of `CN(C)CCCN(C(=O)c1ccc(S(=O)(=O)N2CCCc3ccccc32)cc1)c1nc2ccc(F)cc2s1` it was -4.71%; in that of `CC(C)OCC(O)CN1CCN(C(c2ccccc2)c2ccccc2)CC1` (centres undefined), -3.08%. Regarding `CNS(=O)(=O)c1ccc2c(c1)[nH]c(=S)n2C`, the inhibition was 8.35%. Turning to `Cc1cccc(N(CC(=O)N2CCCC2)S(C)(=O)=O)c1C`, the inhibition was -6.4%.

For the compound `Brc1ccc2ncnc(NCc3cccnc3)c2c1`, the inhibition was 27.2%.

Turning to `COc1ccc(OC)c(-c2csc(-c3cccs3)n2)c1`, the inhibition is 0.747%.

With `O=C(COc1ccc(Cl)cc1Cl)N/N=C/c1ccccn1`, the inhibition is 19.3%. With `Cc1cc(=O)cc(C)[nH]1`, the inhibition is -6.47%. In the case of `Cc1cc2ccccc2n1CCC(=O)O`, the inhibition was 2.51%. For the compound `Cc1ccnc(NC(=O)Cn2ccc([N+](=O)[O-])n2)c1`, the inhibition is 53.9% (active). Consider `CCC(C)NC(=O)CCCc1ccccc1` (centres undefined), for which the inhibition was -18%. Regarding `C/C(=N\NC(=O)c1ccccc1F)c1ccccn1`, the inhibition is 48.6% (active).

Consider `CCOc1ccc(S(=O)(=O)NCCC(=O)NNC(=O)c2ccc(F)cc2)cc1`, for which the inhibition is -8.7%. With `O=C(c1ccc(N2CCCC2=O)cc1)N1CCN(c2ccc(C(F)(F)F)cc2[N+](=O)[O-])CC1`, the inhibition is 5.85%. Consider `C[C@H]1CN([C@@H](C)CO)C(=O)CCCn2cc(nn2)CO[C@@H]1CN(C)S(=O)(=O)c1cccc(C#N)c1`, for which the inhibition is -4.24%. In the case of `O=C(COc1ccc(S(=O)(=O)N2CCCC2)cc1[N+](=O)[O-])N1CCCCC1` it was -1.43%; in that of `CCN(CC)CCN(C(=O)c1ccc2c(c1)CCCC2)c1nc2c(OC)cccc2s1`, 9.68%; in that of `O=C(c1cc(-c2ccc(O)cc2)on1)N1CCCc2ccccc21`, 83.9% (active). In the case of `Cc1cc(N/C=C\C(=O)c2ccc(Cl)c(Cl)c2)no1` it was -16.1%; in that of `Cc1cccn2c(=O)c3cc(C(=O)NC4CCCCC4)sc3nc12`, -2.71%. Regarding `CCN1C(=O)[C@H]2[C@@H](c3ccc(C(F)(F)F)cc3)N[C@]3(CCCN(Cc4ccc(Br)cc4)C3=O)[C@H]2C1=O`, the inhibition was 33.7%. With `CCN(Cc1ccncc1)C(=O)CCc1ccccc1`, the inhibition is 78.9% (active).

On to `Cc1cc(Cl)ccc1C(=O)C1CCCN(C(=O)c2ccc3c(c2)OCO3)C1` (centres undefined), for which the inhibition was -1.16%. In the case of `O=C(C[n+]1ccccc1)N/N=C/c1ccc(O)cc1`, the inhibition is 45.7% (active). Consider `CC1=C(C(=O)N2CCOCC2)CC(CC(=O)NCc2ccco2)C(=O)N1Cc1ccc(F)cc1` (centres undefined), for which the inhibition is 3.55%. `O=C(N/N=C/c1ccccn1)C12CC3CC(CC(C3)C1)C2`: the inhibition was -4.71%.

Turning to `CCCCN1C[C@H](c2ccc(Br)cc2)[C@@H](CC(=O)Nc2ccc(Br)cc2)C1=O`, the inhibition is 1.53%.

As for `COc1ccccc1NC(=O)c1ccc2nc(N3C(=O)CCC3=O)sc2c1`, the inhibition is -13.5%. `O=C(O)CCC(=O)N(Cc1ccccc1)Cc1ccccc1`: the inhibition was -12%. Take `Cc1ccccc1NC(=O)Cc1nc(COC(=O)C(C)(C)Oc2ccc(Cl)cc2)cs1`: the inhibition was -2.11%. In the case of `C[C@H](O)[C@@H]1C(=O)N2CCc3c([nH]c4ccccc34)[C@@H]2C[C@@H]1N(C)C(=O)Nc1ccc(F)cc1`, the inhibition is 3.72%.

Take `CCCCCOC(=O)c1ccc(N2C(=O)C3C4C=CC(C4)C3C2=O)cc1` (centres undefined): the inhibition is 0.71%.

Consider `CC(C)CC1C(=O)N(Cc2cn(CC3CCCCC3)nn2)CCS(=O)(=O)N1Cc1ccc(-c2ccc(Cl)cc2)cc1` (centres undefined), for which the inhibition is 5.31%.

Regarding `O[C@H]1CN(Cc2cccs2)[C@@H](c2ccc(Cl)cc2)C[C@@H]1n1cc(C2CC2)nn1`, the inhibition was -3.9%.

`COc1ccc2c(c1OC)C(=O)OC2Nc1nc(-c2ccccc2)cs1` (centres undefined): the inhibition is 22.9%.

As for `CC(=O)Nc1ccc2nc(NC(=O)CS(=O)(=O)c3ccc(F)cc3)sc2c1`, the inhibition was -1.73%. With `CCCCCCc1cc2cc(-c3nnc(-c4ccccc4)o3)c(=O)oc2cc1O`, the inhibition was 52% (active).

Regarding `COc1ccc(C(=O)Nc2cc(C)c(NC(=O)c3ccccc3OC)cn2)cc1`, the inhibition was 40.6% (active). Take `C=CCN1CCN(c2ccncc2S(=O)(=O)N2CCN(C)CC2)CC1`: the inhibition is -2.07%. As to `Cc1ccc(C(=O)N2CCCc3ccccc32)c(Cl)c1`, the inhibition was 6.82%. For the compound `Cc1ccc(-c2ccc(CN3C(C)C(=O)N(Cc4cn(CCC5OCCCO5)nn4)CCS3(=O)=O)cc2)cc1` (centres undefined), the inhibition was 3.6%.

As to `N#Cc1ccc(OCC(=O)Nc2nc(-c3ccccn3)cs2)cc1`, the inhibition was 23.6%. For the compound `Cc1cccc(S(=O)(=O)N(C)C[C@H]2OCc3cnnn3CCCC(=O)N([C@@H](C)CO)C[C@H]2C)c1`, the inhibition was 2.93%. In the case of `CCOC(=O)C(=Cc1ccccc1)C(=O)c1ccccc1` it was 31.5%; in that of `COc1ccc(C(C)(C)C)cc1NC(=O)CN(C)C1=NS(=O)(=O)c2ccccc21`, -11.2%. As for `Cc1ccc(CS(=O)(=O)c2ncc(Cl)c(C(=O)Nc3nnc(C)s3)n2)cc1`, the inhibition is 85.8% (active). As for `Clc1ccc2nc(-c3ccccc3)nc(C(Cl)Cl)c2c1`, the inhibition is 86.7% (active). As to `CCOc1ccc(NC(=O)c2cc(C)nc3ccccc23)cc1`, the inhibition was -0.28%. Consider `O=C1CCC(=O)N1CCC(=O)N(C(=O)NC1CCCCC1)C1CCCCC1`, for which the inhibition is -0.58%. As to `O=C(CCn1ccc([N+](=O)[O-])n1)Nc1nccs1`, the inhibition was -2.16%.
